Assay outcomes (PubChem BioAssay)
Compounds with a hit are over-represented: about 20% of the library has one in this group of screens.
Pf growth 96h – P. falciparum growth inhibition at 96 hour, primary screen for plastid delayed-death inhibitors; P. falciparum luciferase reporter growth, 96 h; Potency, µM (doses to about 28.7 µM), for the others: at the highest dose activity change, negative = inhibition, actives largely listed as inhibitors; AID 504834; 6.9% of 320,000 active; also: potency is read from the fitted curve at half-maximal effect; % is scaled to controls: 0 for no effect and ±100 for the full control effect
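Luminescence readout: decreased luciferase signal marks inhibited growth of reporter-expressing P. falciparum in infected red cells (2% hematocrit, 0.05% parasitemia final), exposed to compound two generations (96 h, 37 C, 5% CO2).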
HCMV inh – blocks human cytomegalovirus replication | HFF cells, HCMV-luciferase reporter, 72 h; stronger effect = lower value | activity change, negative = inhibition, % at 57.5 µM | 4.5% of 410,000 active; in the data active = activity change below about -60%; inconclusive = no clear call, values can overlap the other calls; inactive = above about -39%; also: % is scaled to controls: 0 for no effect and ±100 for the full control effect
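Steps: HFFs plated, 16 h 37C; compounds added; HCMV-luciferase added to MOI 1 PFU/cell; 72 h 37C; OneGlo reagent, 5 min room temperature; luminescence read, normalized to controls.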
Shiga toxin inh – inhibitors of Shiga toxin in Vero cells. Vero cells, Shiga toxin protein synthesis inhibition reporter. inhibition, % at 38.7 µM. 9.2% of 290,000 active; in the data active = inhibition mostly above about 28%, no sharp cut-off; inactive = mostly below about 43%; also: 0% is about no effect
Cycloheximide cs – counter-screen for Shiga toxin inhibitors: cycloheximide protein synthesis inhibition; 12% of 300,000 active; cell reporter, cycloheximide protein synthesis inhibition counterscreen; max response, %; AID 2314; in the data active = max response mostly above about 13%, no sharp cut-off; inactive = mostly below about 14%; also: read at 38.3 µM for the half of the compounds with a filed dose; 0% is about no effect
Pf growth 48h – inhibits P. falciparum growth in the first generation, 48 h; 5.9% of 310,000 active; Potency, µM (highest dose often 28.7 µM), without a hit: at the top dose activity change, negative = inhibition, actives largely listed as inhibitors; P. falciparum luciferase growth in erythrocytes, 48 h; also: potency is read from the fitted curve at half-maximal effect; % is scaled to controls: 0 for no effect and ±100 for the full control effect
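Firefly luciferase activity from engineered P. falciparum reports growth; inhibitors lower the luminescent signal. Cultures contained 2% hematocrit erythrocytes at 0.1% final parasitemia.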
* = called active by the depositor; i = inactive; ? = inconclusive; . = no result given. Unless noted, calls follow the shape of the dose curve; as a rule, active = well fitted inhibition curve with a large enough effect; inconclusive = small, poorly fitted or top-dose-only effect, or another doubt; inactive = no such curve, though single readings can be large or run the other way.

SMILES | Pf growth 96h | HCMV inh | Shiga toxin inh | Cycloheximide cs | Pf growth 48h
CC(C)CN(C(=O)CN(C)CC(=O)Nc1ccccc1C#N)c1c(N)n(CC(C)C)c(=O)[nH]c1=O | . | -19.8 | . | . | .
CCCCCn1ccc(=O)c2c(C(F)(F)F)nccc21 | ? | -66.2* | 2.4 | -5.7 | -5.6%
CCC[C@H]1[C@@H](NC(=O)Nc2ccc(C)cc2)CC[C@@]23CCCN2C(=O)CCC[C@@H]13 | . | 40.3 | . | . | .
O=c1c2nc(Br)n([C@@H]3O[C@@H]4CO[P@@](O)(=S)O[C@H]4[C@H]3O)c2nc2[nH]c(-c3ccccc3)cn12 | . | . | -9.9 | 2.1 | .
Cc1cc(C)cc(NC(=O)C2CCCN2S(=O)(=O)c2ccc3nc(-c4ccccc4)[nH]c3c2)c1 (centres undefined) | . | 37.8 | . | . | .
O=C(O)CC/C(=C\c1ccc2c(c1)OCO2)c1nc2ccccc2s1 | 37.8% | -27.0 | 30.6 | 33.6* | 7.8%
COc1cc(-c2ccc3oc(-c4cccc(C)c4)c(C#CC4(O)CCCCC4)c3c2)cc(OC)c1OC | . | 4.4 | . | . | .
CCOC(=O)c1cn[nH]c1NC(=S)Nc1ccc(OC)cc1 | i | ? | 1.4 | 17.2 | 111.4%
Cc1ccc(C)c(N2CCN(C(=O)CCCN3C(=S)NC(C)(C)CC3C)CC2)c1 (centres undefined) | ? | -63.8* | 9.0 | -5.1 | ?
Cc1cccc(NC(=O)c2ccccc2C(=O)O)c1 | . | -0.2 | -0.5 | 8.9 | 12.1%
O=C(Nc1cc([N+](=O)[O-])ccc1O)c1cccc([N+](=O)[O-])c1 | -2.7% | 34.3 | . | 6.4 | 32.5%
COc1ccc(S(=O)(=O)N2CCOCC2)cc1NC(=O)CSc1nnc2n1CCCCC2 | . | 0.9 | . | . | .
CCCCC(CC)CCC(CC(C)C)OS(=O)(=O)O (centres undefined) | 14.3% | . | . | . | -5.8%
OC(CCCN1CCCCC1)(c1ccccc1)c1ccc(C(F)(F)F)cc1 (centres undefined) | . | 2.2 | . | . | .
CCN(CC)C(=O)c1ncn2c1C(=O)NC[C@H]2C | . | -28.7 | . | . | .
CCCNC(=O)CCC(=O)Nc1ncc(-c2ccc(C)cc2)n1C | 7.8% | -20.6 | 32.9* | 24.7* | 45.5%
Cc1cc(N2CCN(C(=O)c3ccco3)CC2)n2ncc(-c3ccccc3)c2n1 | -13.7% | 209.9 | 64.2* | 31.4* | ?
Cc1cc(C(=O)N/N=C/c2c[nH]c3ccccc23)cs1 | 10.4% | 69.8 | 63.9* | 41.8* | 35.1%
Cc1cc(O)ccc1Nc1nc(-c2cccs2)cs1 | 4.4% | 28.5 | 69.2* | 35.8* | 399.2%
COc1ccc(N2CCN(Cc3nc(-c4ccc(C)cc4)no3)CC2)cc1 | . | -18.4 | . | . | .
O=C(c1ccc([N+](=O)[O-])cc1)N1CCN(c2ncccn2)CC1 | . | -36.3 | . | . | .
CC(C)NC(=S)N/N=C/c1ccc(C(C)(C)C)cc1 | ? | -0.6 | 28.3 | 21.4* | ?
Cc1ccc(C)c(N2CCN(CCCNC(=O)c3ccc4nc(C(C)C)oc4c3)CC2)c1 | . | -38.8 | . | . | .
O=C(Oc1ccc(-c2cnc3ccccc3n2)cc1)c1cccc([N+](=O)[O-])c1 | 31.1% | 67.5 | 41.4* | 25.6* | 93.9%
CN(c1ccc(Cl)cc1)c1cc(=O)n(C)c2ccccc12 | -10.6% | 80.7 | 31.5 | -3.8 | 5.86µM*
SMILES | Pf growth 96h | HCMV inh | Shiga toxin inh | Cycloheximide cs | Pf growth 48h
O=S(=O)(NCc1ccncc1)c1ccccc1 | -88.0% | ? | 2.4 | -1.7 | .
Cc1cc(N2CCC(C)CC2)n2ncc(-c3ccccc3)c2n1 | 165.9% | -63.6* | 131.6* | 44.0* | 130.0%
C=CCN1C(=O)c2ccc(C(=O)OCC(=O)N(CC)c3c(N)n(Cc4ccccc4)c(=O)[nH]c3=O)cc2C1=O | . | 0.0 | . | . | .
CCOC(=O)Cc1csc(NC(=O)c2cc3c(s2)CCCC3)n1 | 85.8% | -2.2 | 38.5 | 20.1 | .
Cc1cc(OC(C)C(=O)NCC2CCCO2)cc(C)c1Cl (centres undefined) | 5.22µM* | -3.0 | -1.3 | -2.0 | 3.9%
COc1ccccc1NC(=S)N1CCC(NC(=O)c2ccco2)CC1 | 48.0% | -4.7 | 3.0 | 3.1 | 20.3%
O=C(Cn1c(=O)n(CC2CCCO2)c(=O)c2ccccc21)Nc1ccc(F)cc1F (centres undefined) | . | -1.7 | . | . | .
O=C(/C=C/c1cccc([N+](=O)[O-])c1)NCCSCc1ccccc1Cl | 2.94µM* | 41.0 | 0.8 | -0.6 | -0.4%
O=C(Nc1cccnc1)c1ccccc1-c1ccccc1 | 398.6% | -60.4* | -12.2 | -1.2 | -5.6%
O=C(c1ccc(Cn2c(=S)[nH]c3cc4c(cc3c2=O)OCO4)cc1)N1CCN(c2ncccn2)CC1 | ? | . | -6.8 | -4.5 | 11.7µM*
O=C(O)c1c(Cl)cccc1Cl | -7.5% | 2.6 | . | . | -9.6%
CC(=O)c1ccc(OCC(=O)Nc2ccccc2N2CCCC2)cc1 | ? | -83.1* | 10.4 | 1.5 | -2.4%
COCCOC(=O)c1[nH]c2c(c1C)C(=O)CC(c1cccs1)C2 (centres undefined) | 136.1% | 0.0 | -4.5 | 19.9* | ?
COc1ccccc1CNc1ncnc2c1c(-c1ccccc1)cn2-c1cccc(C)c1 | . | -60.5* | . | . | .
O=C(N/N=C(\c1ccccc1)c1cccnc1)c1cccc(F)c1 | ? | -112.0* | 17.0 | 3.3 | 1.85µM*
CCc1nonc1NC(=O)c1oc2cc(C)c(C)cc2c1C | 9.4% | -34.9 | 36.6 | 25.1* | 74.7%
CC(=O)N1CCN(c2ccc(NC(=O)c3ccc(Cl)c(Cl)c3)cc2)CC1 | ? | -6.5 | 48.4 | -3.5 | 0.0%
CCn1c(C)c(C(C)=O)c(N2CCN(c3ccccc3)CC2)nc1=S | -2.2% | 53.7 | -4.8 | 7.7 | .
CCCNC(=O)c1ccc(-n2c(-c3ccccc3)cc3c2CCC(C)C3)cc1 (centres undefined) | . | -99.2* | . | . | .
O=C1C2C(C(=O)N1/N=C/c1cccc([N+](=O)[O-])c1)C1C=CC2C12CC2 (centres undefined) | 106.2% | -28.9 | 74.6* | 51.8* | 99.4%
Cc1ccc(-c2csc(NC(=O)c3ccc(S(=O)(=O)N4CCc5ccccc54)cc3)n2)cc1 | 13.1µM* | ? | -5.8 | -0.8 | 10.4µM*
O=C(O)c1ccc2c(c1)N(Cc1ccccc1)C(=O)c1ccccc1S2 | 12.7% | -16.1 | 13.1 | 0.7 | 2.6%
CCN(CC)CCCNC(=O)CSc1nc2nc(C)c(Cc3ccccc3C)c(C)n2n1 | . | -2.2 | . | . | .
COc1ccc(NS(=O)(=O)c2cc3c4c(c2)CCN4C(=O)CC3)cc1OC | -4.0% | . | . | . | ?
CC1CN(c2nc3ccccc3nc2C(C#N)C(=O)OC2CCCCC2)CC(C)O1 (centres undefined) | ? | -33.8 | 1.3 | 0.9 | 2.08µM*
COCCNC(=S)N1CCC(C(=O)c2ccc(C)cc2)CC1 | 325.0% | -17.2 | 14.3 | 8.4 | -5.5%
C=CCOc1c(CNc2ccc(C(=O)O)cc2)cccc1OC | 4.65µM* | 3.1 | -0.9 | -1.8 | 12.5%
Cn1c(NCc2c[nH]c3ccccc23)nc2ccccc21 | 8.2% | 113.5 | 70.2 | 15.1* | 63.4%
O=c1c2ccccc2sn1-c1ccc(S(=O)(=O)N2CCCCC2)cc1 | . | -20.5 | . | . | .
O=C(Nc1ccc(OC(F)(F)F)cc1)c1cnccn1 | ? | 62.5 | 101.2* | 55.0* | 191.9%
